Among the data in PubChem BioAssay AID588382 (National Center for Advancing Translational Sciences (NCATS), 2011) are Potency values, retold here.

Out of some 1,300 compounds screened, about 150 (12%) were called active. About 30% were inconclusive and are not listed. Calls come from the whole dose curve; as a rule, active = well fitted cell-killing curve with a large enough effect; inconclusive = small, poorly fitted or top-dose-only effect, or effect the other way; inactive = flat fitted curve, though single readings scatter. Shown is part of a subset that was picked to be rich in actives. Entries that show only a call come without a potency.
Potency is the fitted concentration of half-maximal effect.

This experiment in a line: qHTS of small molecules that selectively kill Giardia lamblia: Hit Validation in HepG2 cytotox.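 Note: compound exposure lasted overnight at 37 deg C; nearly all actives have a fitted effect of over 55% in size.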 Conditions: cell viability; Potency: HepG2 cytotoxicity; series mostly up to 38.3 µM. The essentials:
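HepG2 cells seeded and incubated overnight at 37 deg C, then 23 nL compound added by pintool and incubated overnight at 37 deg C. Viability read as ATP luminescence with ATPLite after 15 min at room temperature.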
(In general: In qHTS, concentration-response curves come from the screen itself.)
For `Cc1oc2cc([N+](=O)[O-])c(O)c([N+](=O)[O-])c2c1C(=O)c1ccc(Cl)cc1`, the Potency entry is “inactive”.

On to `CCc1cccc(N=c2c([N+](=O)[O-])nn(-c3ccc4c(c3)OCCO4)n2O)c1`, for which the Potency entry was “inactive”.

Take `CC(C)c1ccc(N=c2c([N+](=O)[O-])nn(-c3ccc4c(c3)OCCO4)n2O)cc1`: the Potency entry is “inactive”.

On to `O=c1c([N+](=O)[O-])cccn1Cc1ccccc1Cl`, for which the Potency result was “inactive”.

For `O=C(CNc1ccc2ccccc2c1)N/N=C/c1ccc([N+](=O)[O-])o1`, the Potency entry is “inactive”.

As for `O=C(CCN1C(=O)c2ccccc2C1=O)Nc1ccccc1C(F)(F)F`, the Potency entry is “inactive”.

`COc1cc(NC(=O)c2ccc([N+](=O)[O-])o2)ccc1NC(=O)c1cccs1`: the Potency is 14.7 µM (active).

In the case of `N#Cc1c(N2CCN(c3ccc([N+](=O)[O-])cc3)CC2)[n+](=O)c2ccc(Cl)cc2n1[O-]`, the Potency entry is “inactive”.

Regarding `COc1ccc(NS(=O)(=O)c2ccc(C)cc2)c([N+](=O)[O-])c1`, the Potency result is “inactive”.

In the case of `CCN(CC)C(=O)Cn1cc([N+](=O)[O-])cc1[N+](=O)[O-]`, the Potency entry is “inactive”.

With `O=C(CSc1ccsc1[N+](=O)[O-])NCCc1ccccc1`, the Potency entry was “inactive”.

For the compound `Cc1ccc(S(=O)(=O)N2[C@@H](c3ccc(Cl)cc3)C(C(=O)O)=C[C@H]2CC2CCCC2)cc1`, the Potency entry is “inactive”.

For `NC(=S)NN=C1CCCCCCCC1`, the Potency entry was “inactive”.

Regarding `Cc1ccc(S(=O)(=O)N2CC(C(=O)O)=CC[C@H]2c2ccc(Cl)cc2)cc1`, the Potency entry was “inactive”.

With `Cc1cc(C)c2nc(NC(=O)c3ccc([N+](=O)[O-])o3)sc2c1`, the Potency result is “inactive”.

As for `CC1CCc2c(sc(NC(=O)Cn3cnc([N+](=O)[O-])n3)c2C(N)=O)C1` (stereo not given), the Potency result is “inactive”.

For the compound `[O-][n+]1c2ccccc2c2n1CCN=C2c1ccc(Cl)cc1`, the Potency entry is “inactive”.

On to `O=C(NNC(=O)c1ccc([N+](=O)[O-])o1)c1ccccc1`, for which the Potency result is “inactive”.

For `O=[N+]([O-])c1ccc(/C=N/n2c(CO)nc3ccccc32)s1`, the Potency result is “inactive”.

Turning to `COc1ccc2c(c1)C1OCCC1C(c1ccco1)N2` (stereo not given), the Potency is 10.4 µM (active).

Take `O=C(CSc1ccsc1[N+](=O)[O-])NC1CCCC1`: the Potency entry is “inactive”.

In the case of `NNC(=O)c1cccc(Cn2cc(Br)c([N+](=O)[O-])n2)c1`, the Potency result was “inactive”.

As to `O=C(O)C=C(Br)Br`, the Potency result was “inactive”.

On to `O=C(NN1C(=O)c2ccccc2NC1c1ccc([N+](=O)[O-])o1)c1ccccc1` (stereo not given), for which the Potency entry was “inactive”.

Regarding `Nc1ccc[n+](CC(=O)c2ccc(F)cc2)c1`, the Potency is 1.65 µM (active).

Consider `Cc1ccn(-c2ccc(NC(=O)c3cccs3)cc2)n1`, for which the Potency is 9.27 µM (active).

With `O=C(CSc1nnc(NC(=O)c2ccccc2)s1)NCc1ccco1`, the Potency is 2.07 µM (active).

On to `O=c1/c(=C/c2ccc(O)c([N+](=O)[O-])c2)sc2nc3ccccc3n12`, for which the Potency entry was “inactive”.

As to `CN(C)c1ccc(N=Nc2ccccc2C(=O)OCC(=O)N2CCCC2)cc1`, the Potency result was “inactive”.

Take `COc1cccc([C@@H]2CC=C(C(=O)O)[C@H](c3ccccc3F)N2S(=O)(=O)c2ccc(C)cc2)c1`: the Potency result was “inactive”.

Take `CC(Oc1cccnc1[N+](=O)[O-])C(=O)Nc1ccc(F)cc1` (stereo not given): the Potency entry is “inactive”.

Turning to `O=[N+]([O-])c1cn(-c2nc(-c3ccco3)cc(C(F)(F)F)n2)cn1`, the Potency entry was “inactive”.

On to `CCCCC12CN3CC(C)(CN(C1)C3c1ccc([N+](=O)[O-])o1)C2=O` (stereo not given), for which the Potency entry was “inactive”.

For `COc1ccc(-c2nc(NCCCN(C)C)c3ccccc3n2)cc1`, the Potency result was “inactive”.

Take `COc1ccc(C(=O)c2c3ccccc3[n+]([O-])n2CCCN)cc1`: the Potency entry is “inactive”.

For the compound `O=C(N/N=C/c1ccc([N+](=O)[O-])s1)C(O)c1ccccc1` (stereo not given), the Potency was 13.1 µM (active).

With `CCOC(=O)C1CCN(c2ccc([N+](=O)[O-])c(C(C)=O)c2)CC1`, the Potency entry is “inactive”.

`Cc1ccc(N/C(C(Cl)=C(Cl)Cl)=C(/Cl)[N+](=O)[O-])c(C)c1`: the Potency result was “inactive”.

Turning to `O=C(COc1cccnc1[N+](=O)[O-])NCc1cccs1`, the Potency entry is “inactive”.

Turning to `COC(=O)c1ccccc1NC(=O)N1c2ccccc2Sc2ccccc21`, the Potency result is “inactive”.

Consider `CCN(CC)CCCNc1nc2ccccc2c2[nH]c3ccc(OC)cc3c12`, for which the Potency was 2.61 µM (active).

For the compound `Cc1nnc(SCc2ccc([N+](=O)[O-])cc2)[nH]c1=O`, the Potency result is “inactive”.

Regarding `Cc1ccc2c(c1)c1nc3ccccc3nc1n2C`, the Potency entry is “inactive”.

In the case of `C=CCn1c(C)cc(C(=O)COC(=O)c2n[nH]c(=O)c3ccccc23)c1C`, the Potency result was “inactive”.

In the case of `CC1CCc2c(sc(NC(=O)CCCn3cnc([N+](=O)[O-])n3)c2C(N)=O)C1` (stereo not given), the Potency entry is “inactive”.

As to `CC(Oc1ccccc1)C(=O)Nc1nnc(S(=O)(=O)N2CCCCCC2)s1` (stereo not given), the Potency entry was “inactive”.

Turning to `COc1cc(/C=C2\SC(=O)N(c3ccc(Cl)cc3)C2=O)cc([N+](=O)[O-])c1O`, the Potency entry is “inactive”.

Turning to `COc1cc(/C=C/c2onc(C)c2[N+](=O)[O-])cc(OC)c1OC`, the Potency entry is “inactive”.

Consider `Cc1ncc([N+](=O)[O-])n1CCOC(=O)Nc1ccc(Cl)c(Cl)c1`, for which the Potency result was “inactive”.

As to `O=C(CSc1cccc[n+]1[O-])Nc1cc2c(cc1Cl)C(=O)c1ccccc1C2=O`, the Potency result is “inactive”.

For the compound `O=C(COc1cccnc1[N+](=O)[O-])Nc1c(Cl)cccc1Cl`, the Potency result is “inactive”.

Take `Cc1ccc2nc(NC(=O)C3CCCN(S(=O)(=O)c4cnc[nH]4)C3)sc2c1` (stereo not given): the Potency entry was “inactive”.

As to `Cc1cc(C(=O)COc2cccnc2[N+](=O)[O-])c(C)n1Cc1cccs1`, the Potency entry is “inactive”.

`O=[N+]([O-])C(/C=C(/Cl)[N+](=O)[O-])=C(N1CCCCC1)N1CCCCC1`: the Potency result was “inactive”.

For the compound `O=[N+]([O-])c1ccc(COn2nnc3ccccc32)cc1`, the Potency result is “inactive”.

In the case of `CN(C(=O)CSc1nc2ccc([N+](=O)[O-])cc2s1)C1CCS(=O)(=O)C1` (stereo not given), the Potency entry is “inactive”.

As to `Cc1ccc(S(=O)(=O)N2[C@@H](c3ccc(F)cc3)C(C(=O)O)=CC[C@H]2c2cccs2)cc1`, the Potency result is “inactive”.

For `O=[N+]([O-])c1ccc(N2CCN(Cc3ccc([N+](=O)[O-])o3)CC2)cc1`, the Potency result was “inactive”.

`COc1ccc(C(=O)c2c(C)oc3cc([N+](=O)[O-])c(O)c([N+](=O)[O-])c23)cc1`: the Potency result was “inactive”.

On to `CC(=O)O[C@@H]1[C@@H](OC(C)=O)[C@H](n2ccc3cc([N+](=O)[O-])ccc32)OC[C@@H]1OC(C)=O`, for which the Potency entry is “inactive”.

For `CCCCNC(=O)/C(=C\c1ccc([N+](=O)[O-])o1)NC(=O)c1ccccc1`, the Potency entry is “inactive”.

As to `CCCc1ccc(-c2cc(C(=O)N/N=C/c3ccc([N+](=O)[O-])o3)c3ccccc3n2)cc1`, the Potency was 3.29 µM (active).

With `CCOC(=O)Cn1c(=NC(=O)c2ccc([N+](=O)[O-])s2)sc2ccccc21`, the Potency result is “inactive”.

On to `O=[N+]([O-])c1nn(-c2ccc3c(c2)OCCO3)n(O)c1=NCc1ccccc1Cl`, for which the Potency result was “inactive”.

In the case of `Cc1ccc(S(=O)(=O)N2[C@@H](c3cccc(Cl)c3)C(C(=O)O)=CC[C@H]2c2cccc(Cl)c2)cc1`, the Potency result is “inactive”.

In the case of `COc1ccc2nc(C)cc(N/N=C/c3ccc(F)cc3)c2c1`, the Potency is 2.33 µM (active).

For the compound `O=C(Nc1nc2c(F)cccc2s1)c1ccc([N+](=O)[O-])o1`, the Potency result is “inactive”.

Consider `O=C(NCCO)c1ccc2c3n(nc2c1)-c1ccccc1CO3`, for which the Potency was 2.93 µM (active).

As to `Cc1nc2c(N=Nc3ccccc3F)c(N)nn2c(N)c1C#N`, the Potency entry is “inactive”.

On to `COc1ccc(-n2nc([N+](=O)[O-])c(=NCCc3ccccc3)n2O)cc1`, for which the Potency result was “inactive”.

Regarding `COc1cc(SC)ccc1C(=O)Nc1nc2ccccc2[nH]1`, the Potency is 2.07 µM (active).

`O=C(O)c1cccc(S(=O)(=O)N(Cc2ccccc2)c2ccccc2Cl)c1`: the Potency result was “inactive”.

Regarding `O=C(CSc1ccsc1[N+](=O)[O-])NCCc1ccc(Cl)cc1`, the Potency result was “inactive”.

Take `CCCCCN=Cc1c(C)[nH]n(-c2nc3ccccc3s2)c1=O`: the Potency is 0.329 µM (active).

For the compound `CCCSc1ccc2nc(NC(=O)OC)[nH]c2c1`, the Potency result was “inactive”.

With `Cc1ccc([C@@H]2CC=C(C(=O)O)CN2S(=O)(=O)c2ccc(C)cc2)cc1`, the Potency result was “inactive”.

As to `CC1(C)CC(N=c2cc(-c3ccccc3)oc3ccc(Cl)cc23)CC(C)(C)N1`, the Potency is 8.26 µM (active).

For the compound `COc1ccc(C(=O)C(C)OC(=O)CNC(=O)C2CCCCC2)cc1` (stereo not given), the Potency entry is “inactive”.

`Cc1ccccc1C(=O)N/N=C/c1ccc([N+](=O)[O-])s1`: the Potency was 18.5 µM (active).

With `O=[N+]([O-])c1nn(-c2ccc(Cl)cc2)n(O)c1=NCc1ccncc1`, the Potency result is “inactive”.

Regarding `Cc1ccc([C@H]2C(C(=O)O)=CC[C@@H](c3ccc(C)cc3)N2S(=O)(=O)c2ccc(C)cc2)cc1`, the Potency result is “inactive”.

Take `Nc1ncnc2c1ncn2C1O[C@H](CO)[C@@H](O)[C@@H]1O` (stereo not given in full): the Potency entry is “inactive”.

In the case of `COc1ccc2cc(-c3cc(C(=O)OCC(=O)Nc4c(C)n(C)n(-c5ccccc5)c4=O)c4ccccc4n3)ccc2c1`, the Potency was 0.464 µM (active).

For the compound `CC(=O)NC(Cc1ccc(F)cc1)C(=O)NC1CCN(c2ncccc2[N+](=O)[O-])CC1` (stereo not given), the Potency result was “inactive”.

As to `O=[N+]([O-])c1cc(/C=N/Nc2nc(N3CCCCC3)nc(N3CCCCC3)n2)ccc1O`, the Potency result is “inactive”.

For `N#Cc1c(Nc2ccccc2)[n+]([O-])c2ccc(Cl)cc2[n+]1[O-]`, the Potency was 3.29 µM (active).

Regarding `COC(=O)Nc1nc2ccc(SC(C)C)cc2[nH]1`, the Potency result is “inactive”.

`CCc1cccc(N=c2c([N+](=O)[O-])nn(-c3ccc(Cl)cc3)n2O)c1`: the Potency entry was “inactive”.

With `OCCSc1nc(-c2ccccc2)nc2ccc(F)cc12`, the Potency entry was “inactive”.

Take `O=C(N/N=C/c1ccc([N+](=O)[O-])o1)c1ccc2c(c1)OCO2`: the Potency is 4.65 µM (active).

As for `CN(C)CCCn1cnc2c(c1=N)C(c1ccccc1)c1ccc3ccccc3c1O2` (stereo not given), the Potency is 2.07 µM (active).

Consider `O=[N+]([O-])c1nn(-c2ccc3c(c2)OCCO3)n(O)c1=NCCC1=CCCCC1`, for which the Potency entry is “inactive”.

Turning to `CC(C)(C)[C@H](N)C(=O)N[C@H]1CCC2C3CC=C4C[C@@H](O)CC[C@]4(C)C3CC[C@@]21C` (stereo not given in full), the Potency is 2.33 µM (active).

On to `c1ccc(-c2nc(-c3cnc4ccccc4n3)cs2)cc1`, for which the Potency result is “inactive”.

Turning to `COc1cc(C2CC(=O)Oc3cc(C)c(Cl)c(C)c32)cc(OC)c1OC` (stereo not given), the Potency entry was “inactive”.

On to `O=[N+]([O-])c1ccccc1S(=O)(=O)Oc1ccccc1/C=N/n1cnnc1`, for which the Potency entry was “inactive”.

In the case of `Cc1cc(N)ccc1N=Nc1c(C)n(C)n(-c2ccccc2)c1=O`, the Potency result is “inactive”.

Take `N#CC1C=Cc2c(ccc3ccccc23)N1C(=O)c1ccccc1` (stereo not given): the Potency entry is “inactive”.

Consider `CC(=O)c1c(C)n([O-])c2ccc(C)cc2[n+]1=O`, for which the Potency entry was “inactive”.

On to `Cc1ccc(C(C(=O)NCc2ccco2)N(C(=O)CNC(=O)c2cccs2)c2c(C)cccc2C)cc1` (stereo not given), for which the Potency entry is “inactive”.
